# Reference: article PMC7862700, “An all-to-all approach to the identification of sequence-specific readers for epigenetic DNA modifications on cytosine”
# Columns and labels:
# Assay in all cases: DAPPL (digital affinity profiling via proximity ligation, sequencing); 10 mM Tris-HCl pH 7.5, 50 mM NaCl, 1 mM DTT, 4% glycerol, room temperature, 30 min; GST-TFs on glutathione beads, 16-mer random dsDNA library, 0.1% formaldehyde crosslink after washing; high values mean tight binding
# [1] = target: T1, FEV (Homo sapiens, UniProt Q99581 1-238); conditions: protein: recombinant; tags: N-terminal GST; dsDNA, one strand shown
# T1 sequence: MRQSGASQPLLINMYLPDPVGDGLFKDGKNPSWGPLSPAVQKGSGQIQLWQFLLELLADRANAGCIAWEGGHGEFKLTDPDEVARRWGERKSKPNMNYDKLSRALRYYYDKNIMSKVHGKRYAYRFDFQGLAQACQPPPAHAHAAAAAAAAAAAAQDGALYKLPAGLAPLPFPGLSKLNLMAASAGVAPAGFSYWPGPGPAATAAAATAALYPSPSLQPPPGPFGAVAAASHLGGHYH
# Summary of the method: (§1)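 Yeast served to express human transcription factors as GST fusions, which were then captured on glutathione beads and labelled with DNA barcodes. Pooled with a tag-only sample, they were incubated with 200 nmole of a 16-mer random double-stranded DNA library for 30 min at room temperature in Tris/NaCl/DTT/glycerol buffer, washed, crosslinked with 0.1% formaldehyde, ligated by proximity, amplified by PCR and sequenced. Dividing each hexamer's read frequency for a factor by its frequency for the tag-only sample gives the binding signal.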
# [2] = target: ETV5 (Homo sapiens, UniProt P41161 1-510); conditions: protein: recombinant; tags: N-terminal GST; dsDNA, one strand shown
# Summary of the method: as §1
# [3] = target: HSF1 (Homo sapiens, UniProt Q00613 1-529); conditions: protein: recombinant; tags: N-terminal GST; chain copies: 3; dsDNA, one strand shown
# Summary of the method: as §1
# [4] = target: T2, SPIC (Homo sapiens, UniProt Q8N5J4 1-248); conditions: protein: recombinant; tags: N-terminal GST; dsDNA, one strand shown
# T2 sequence: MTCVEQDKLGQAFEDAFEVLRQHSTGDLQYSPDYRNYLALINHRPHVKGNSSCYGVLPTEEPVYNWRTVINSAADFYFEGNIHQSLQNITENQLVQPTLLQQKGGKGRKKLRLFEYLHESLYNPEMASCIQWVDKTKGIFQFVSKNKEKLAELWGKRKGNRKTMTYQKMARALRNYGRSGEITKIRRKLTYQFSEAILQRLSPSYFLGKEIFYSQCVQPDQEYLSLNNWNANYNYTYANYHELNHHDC
# Summary of the method: as §1
# [5] = target: ELF4 (Homo sapiens, UniProt Q99607 1-663); conditions: protein: recombinant; tags: N-terminal GST; dsDNA, one strand shown
# Summary of the method: as §1
# [6] = target: T3, ELK4 (Homo sapiens, UniProt P28324-2 1-405); conditions: protein: recombinant; tags: N-terminal GST; dsDNA, one strand shown
# T3 sequence: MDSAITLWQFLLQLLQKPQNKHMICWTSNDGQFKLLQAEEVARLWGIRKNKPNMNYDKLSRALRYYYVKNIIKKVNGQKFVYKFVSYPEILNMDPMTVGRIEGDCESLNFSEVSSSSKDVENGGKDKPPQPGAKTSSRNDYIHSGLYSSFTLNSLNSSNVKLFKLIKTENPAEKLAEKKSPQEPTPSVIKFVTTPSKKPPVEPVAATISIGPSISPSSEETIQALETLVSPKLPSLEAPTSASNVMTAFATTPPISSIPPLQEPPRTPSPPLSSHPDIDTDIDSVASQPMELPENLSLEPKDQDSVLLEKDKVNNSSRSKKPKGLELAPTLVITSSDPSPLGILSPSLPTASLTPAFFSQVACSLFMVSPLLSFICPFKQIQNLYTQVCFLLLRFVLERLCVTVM
# Summary of the method: as §1
# [7] = target: T4, ETV2 (Homo sapiens, UniProt O00321 1-342); conditions: protein: recombinant; tags: N-terminal GST; dsDNA, one strand shown
# T4 sequence: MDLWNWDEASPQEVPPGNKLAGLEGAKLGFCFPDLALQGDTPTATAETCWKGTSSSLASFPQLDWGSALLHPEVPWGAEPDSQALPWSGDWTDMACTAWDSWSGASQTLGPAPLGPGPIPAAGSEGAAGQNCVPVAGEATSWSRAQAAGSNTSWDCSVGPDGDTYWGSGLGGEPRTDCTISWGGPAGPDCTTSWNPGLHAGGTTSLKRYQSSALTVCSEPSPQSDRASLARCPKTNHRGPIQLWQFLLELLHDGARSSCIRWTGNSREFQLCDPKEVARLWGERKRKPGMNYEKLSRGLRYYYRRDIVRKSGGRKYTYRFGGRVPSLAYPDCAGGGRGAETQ
# Summary of the method: as §1
# [8] = target: T5, ELF3 (Homo sapiens, UniProt P78545 1-371); conditions: protein: recombinant; tags: N-terminal GST; dsDNA, one strand shown
# T5 sequence: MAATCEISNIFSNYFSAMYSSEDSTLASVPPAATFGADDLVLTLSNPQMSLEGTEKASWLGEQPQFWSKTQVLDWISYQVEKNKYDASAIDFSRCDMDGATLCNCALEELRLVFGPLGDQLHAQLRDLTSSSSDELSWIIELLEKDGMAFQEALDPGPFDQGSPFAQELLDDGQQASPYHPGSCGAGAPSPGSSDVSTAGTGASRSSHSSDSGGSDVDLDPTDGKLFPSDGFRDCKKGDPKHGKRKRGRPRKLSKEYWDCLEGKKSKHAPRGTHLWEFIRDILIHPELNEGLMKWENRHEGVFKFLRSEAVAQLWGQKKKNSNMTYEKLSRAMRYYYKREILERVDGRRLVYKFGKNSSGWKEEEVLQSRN
# Summary of the method: as §1
# [9] = target: ETV1 (Homo sapiens, UniProt P50549 1-477); conditions: protein: recombinant; tags: N-terminal GST; dsDNA, one strand shown
# Summary of the method: as §1
# [10] = target: T6, ERF (Homo sapiens, UniProt P50548 1-548); conditions: protein: recombinant; tags: N-terminal GST; dsDNA, one strand shown
# T6 sequence: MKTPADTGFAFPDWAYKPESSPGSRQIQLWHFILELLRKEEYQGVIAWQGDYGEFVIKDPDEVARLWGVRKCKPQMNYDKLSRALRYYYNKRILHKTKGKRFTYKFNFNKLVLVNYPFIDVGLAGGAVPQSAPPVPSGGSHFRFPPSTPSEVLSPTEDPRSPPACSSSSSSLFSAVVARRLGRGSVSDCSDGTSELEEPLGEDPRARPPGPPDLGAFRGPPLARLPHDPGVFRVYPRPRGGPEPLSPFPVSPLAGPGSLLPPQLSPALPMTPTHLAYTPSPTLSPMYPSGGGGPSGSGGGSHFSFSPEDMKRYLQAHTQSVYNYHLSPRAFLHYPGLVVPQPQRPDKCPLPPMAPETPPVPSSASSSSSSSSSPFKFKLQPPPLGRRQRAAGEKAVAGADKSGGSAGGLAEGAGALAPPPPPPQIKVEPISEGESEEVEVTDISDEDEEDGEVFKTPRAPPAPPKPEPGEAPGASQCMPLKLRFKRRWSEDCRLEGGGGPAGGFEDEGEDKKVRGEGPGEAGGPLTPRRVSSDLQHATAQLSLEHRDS
# Summary of the method: as §1
# [11] = target: T7, ETV3L (Homo sapiens, UniProt Q6ZN32 1-361); conditions: protein: recombinant; tags: N-terminal GST; dsDNA, one strand shown
# T7 sequence: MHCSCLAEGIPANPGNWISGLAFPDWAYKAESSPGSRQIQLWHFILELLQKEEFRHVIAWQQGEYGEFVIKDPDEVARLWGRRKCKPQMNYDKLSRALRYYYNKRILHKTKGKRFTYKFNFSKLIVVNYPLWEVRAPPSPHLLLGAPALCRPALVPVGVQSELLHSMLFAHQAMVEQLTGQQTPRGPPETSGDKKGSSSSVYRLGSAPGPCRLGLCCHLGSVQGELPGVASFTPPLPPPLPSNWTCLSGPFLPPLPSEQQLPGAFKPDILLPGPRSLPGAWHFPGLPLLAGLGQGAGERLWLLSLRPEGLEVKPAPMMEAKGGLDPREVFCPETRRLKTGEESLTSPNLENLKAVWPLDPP
# Summary of the method: as §1
# [12] = target: T8, ETS2 (Homo sapiens, UniProt P15036 1-469); conditions: protein: recombinant; tags: N-terminal GST; dsDNA, one strand shown
# T8 sequence: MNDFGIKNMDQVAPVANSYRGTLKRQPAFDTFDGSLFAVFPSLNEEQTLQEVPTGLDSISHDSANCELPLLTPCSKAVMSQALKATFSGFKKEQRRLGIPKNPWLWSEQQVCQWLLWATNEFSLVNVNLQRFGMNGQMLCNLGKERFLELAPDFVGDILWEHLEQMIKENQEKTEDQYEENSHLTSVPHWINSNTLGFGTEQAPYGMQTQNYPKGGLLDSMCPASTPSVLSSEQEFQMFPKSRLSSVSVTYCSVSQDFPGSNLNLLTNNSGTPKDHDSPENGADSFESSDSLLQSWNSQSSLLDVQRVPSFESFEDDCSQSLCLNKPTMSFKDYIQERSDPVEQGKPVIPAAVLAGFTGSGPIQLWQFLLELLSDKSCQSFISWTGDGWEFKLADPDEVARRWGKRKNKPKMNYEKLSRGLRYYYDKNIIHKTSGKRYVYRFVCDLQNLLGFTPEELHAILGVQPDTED
# Summary of the method: as §1
# [13] = target: T9, SPDEF (Homo sapiens, UniProt O95238 1-335); conditions: protein: recombinant; tags: N-terminal GST; dsDNA, one strand shown
# T9 sequence: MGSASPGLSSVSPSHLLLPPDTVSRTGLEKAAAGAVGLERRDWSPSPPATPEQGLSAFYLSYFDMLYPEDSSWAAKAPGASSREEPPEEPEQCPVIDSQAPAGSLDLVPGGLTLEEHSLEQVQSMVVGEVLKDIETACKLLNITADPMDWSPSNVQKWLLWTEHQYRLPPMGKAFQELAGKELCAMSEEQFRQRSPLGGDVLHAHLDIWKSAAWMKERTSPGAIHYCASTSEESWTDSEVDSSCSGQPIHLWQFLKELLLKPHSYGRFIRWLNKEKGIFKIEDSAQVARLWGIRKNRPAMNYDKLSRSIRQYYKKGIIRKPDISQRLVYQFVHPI
# Summary of the method: as §1
# [14] = target: T10, ETV7 (Homo sapiens, UniProt Q9Y603 1-341); conditions: protein: recombinant; tags: N-terminal GST; dsDNA, one strand shown
# T10 sequence: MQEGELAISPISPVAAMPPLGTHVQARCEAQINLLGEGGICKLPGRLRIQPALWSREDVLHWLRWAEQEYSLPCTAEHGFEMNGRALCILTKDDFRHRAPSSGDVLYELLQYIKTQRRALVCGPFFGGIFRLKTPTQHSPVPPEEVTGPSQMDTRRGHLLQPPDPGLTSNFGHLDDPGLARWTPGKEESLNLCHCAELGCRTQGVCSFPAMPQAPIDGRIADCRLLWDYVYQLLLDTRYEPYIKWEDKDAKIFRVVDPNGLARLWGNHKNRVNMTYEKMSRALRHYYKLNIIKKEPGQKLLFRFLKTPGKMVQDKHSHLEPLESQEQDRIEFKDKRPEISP
# Summary of the method: as §1
# [15] = target: T11, ELF5 (Homo sapiens, UniProt Q9UKW6-2 1-255); conditions: protein: recombinant; tags: N-terminal GST; dsDNA, one strand shown
# T11 sequence: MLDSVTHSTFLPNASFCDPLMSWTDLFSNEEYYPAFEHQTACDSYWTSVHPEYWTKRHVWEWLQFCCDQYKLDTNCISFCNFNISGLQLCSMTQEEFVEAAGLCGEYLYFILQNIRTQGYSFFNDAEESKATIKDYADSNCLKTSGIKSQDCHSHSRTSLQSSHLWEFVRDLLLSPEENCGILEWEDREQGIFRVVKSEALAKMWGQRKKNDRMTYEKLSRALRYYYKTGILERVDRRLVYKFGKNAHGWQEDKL
# Summary of the method: as §1
# [16] = target: T12, ETV3 (Homo sapiens, UniProt P41162-2 1-143); conditions: protein: recombinant; tags: N-terminal GST; dsDNA, one strand shown
# T12 sequence: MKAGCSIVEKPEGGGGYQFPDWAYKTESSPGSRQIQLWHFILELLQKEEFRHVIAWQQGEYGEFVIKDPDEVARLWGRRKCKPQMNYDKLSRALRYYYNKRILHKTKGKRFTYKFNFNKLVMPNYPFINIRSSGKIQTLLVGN
# Summary of the method: as §1
# [17] = target: ETV6 (Homo sapiens, UniProt P41212 1-452); conditions: protein: recombinant; tags: N-terminal GST; dsDNA, one strand shown
# Summary of the method: as §1
# Sequence of ETV1 (P50549 whole entry): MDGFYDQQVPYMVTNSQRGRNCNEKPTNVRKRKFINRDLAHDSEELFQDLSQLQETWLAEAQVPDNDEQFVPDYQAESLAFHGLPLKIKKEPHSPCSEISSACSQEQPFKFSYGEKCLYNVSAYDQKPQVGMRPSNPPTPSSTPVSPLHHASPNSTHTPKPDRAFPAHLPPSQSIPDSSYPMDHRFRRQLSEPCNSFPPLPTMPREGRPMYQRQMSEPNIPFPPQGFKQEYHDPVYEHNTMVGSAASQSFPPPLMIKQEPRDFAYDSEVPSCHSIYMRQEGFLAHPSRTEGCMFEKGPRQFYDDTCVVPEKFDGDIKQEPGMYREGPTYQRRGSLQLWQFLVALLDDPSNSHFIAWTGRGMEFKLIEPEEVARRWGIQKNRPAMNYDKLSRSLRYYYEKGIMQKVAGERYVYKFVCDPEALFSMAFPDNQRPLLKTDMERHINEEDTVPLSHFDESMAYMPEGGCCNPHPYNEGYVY
# Sequence of ETV6 (P41212 whole entry): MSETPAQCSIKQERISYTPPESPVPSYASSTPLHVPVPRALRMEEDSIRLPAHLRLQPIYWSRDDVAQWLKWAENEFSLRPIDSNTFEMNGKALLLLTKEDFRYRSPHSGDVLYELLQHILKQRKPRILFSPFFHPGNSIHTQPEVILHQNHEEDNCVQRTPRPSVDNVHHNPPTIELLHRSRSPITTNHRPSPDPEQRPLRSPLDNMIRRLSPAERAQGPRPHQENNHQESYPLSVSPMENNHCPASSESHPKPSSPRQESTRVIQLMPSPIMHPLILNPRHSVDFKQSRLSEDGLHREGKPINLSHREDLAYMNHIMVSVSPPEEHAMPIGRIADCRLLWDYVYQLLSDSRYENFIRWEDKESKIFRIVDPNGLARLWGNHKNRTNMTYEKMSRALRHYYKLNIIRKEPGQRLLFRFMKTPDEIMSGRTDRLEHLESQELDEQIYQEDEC
# Sequence of ETV5 (P41161 whole entry): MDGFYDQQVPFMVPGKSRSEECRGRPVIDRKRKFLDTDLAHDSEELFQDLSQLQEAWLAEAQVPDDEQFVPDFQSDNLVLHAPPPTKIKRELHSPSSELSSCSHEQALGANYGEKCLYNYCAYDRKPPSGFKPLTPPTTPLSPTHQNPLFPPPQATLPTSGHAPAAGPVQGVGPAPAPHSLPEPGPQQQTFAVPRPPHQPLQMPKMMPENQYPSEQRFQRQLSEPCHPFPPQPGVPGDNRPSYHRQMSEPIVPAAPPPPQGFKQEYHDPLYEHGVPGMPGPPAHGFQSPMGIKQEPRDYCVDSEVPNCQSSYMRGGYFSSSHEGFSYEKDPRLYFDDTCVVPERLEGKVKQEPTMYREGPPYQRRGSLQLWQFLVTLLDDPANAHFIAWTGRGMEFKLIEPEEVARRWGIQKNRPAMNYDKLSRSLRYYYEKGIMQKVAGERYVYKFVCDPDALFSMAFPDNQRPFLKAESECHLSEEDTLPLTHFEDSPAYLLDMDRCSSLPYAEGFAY
# Sequence of HSF1 (Q00613 whole entry): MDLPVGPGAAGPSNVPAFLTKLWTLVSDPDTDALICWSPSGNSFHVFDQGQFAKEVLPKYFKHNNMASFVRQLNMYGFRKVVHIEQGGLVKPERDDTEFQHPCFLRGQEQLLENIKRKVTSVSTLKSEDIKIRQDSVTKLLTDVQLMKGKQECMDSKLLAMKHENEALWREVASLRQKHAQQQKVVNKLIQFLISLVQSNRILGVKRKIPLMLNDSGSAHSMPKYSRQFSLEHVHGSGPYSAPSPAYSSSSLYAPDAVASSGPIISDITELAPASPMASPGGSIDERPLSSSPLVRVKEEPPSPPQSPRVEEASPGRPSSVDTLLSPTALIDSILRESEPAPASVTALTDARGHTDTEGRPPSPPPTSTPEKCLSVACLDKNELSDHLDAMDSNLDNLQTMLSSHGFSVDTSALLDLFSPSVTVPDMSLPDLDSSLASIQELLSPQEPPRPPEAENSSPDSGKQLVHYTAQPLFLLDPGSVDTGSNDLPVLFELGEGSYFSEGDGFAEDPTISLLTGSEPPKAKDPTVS
# Sequence of ELF4 (Q99607 whole entry): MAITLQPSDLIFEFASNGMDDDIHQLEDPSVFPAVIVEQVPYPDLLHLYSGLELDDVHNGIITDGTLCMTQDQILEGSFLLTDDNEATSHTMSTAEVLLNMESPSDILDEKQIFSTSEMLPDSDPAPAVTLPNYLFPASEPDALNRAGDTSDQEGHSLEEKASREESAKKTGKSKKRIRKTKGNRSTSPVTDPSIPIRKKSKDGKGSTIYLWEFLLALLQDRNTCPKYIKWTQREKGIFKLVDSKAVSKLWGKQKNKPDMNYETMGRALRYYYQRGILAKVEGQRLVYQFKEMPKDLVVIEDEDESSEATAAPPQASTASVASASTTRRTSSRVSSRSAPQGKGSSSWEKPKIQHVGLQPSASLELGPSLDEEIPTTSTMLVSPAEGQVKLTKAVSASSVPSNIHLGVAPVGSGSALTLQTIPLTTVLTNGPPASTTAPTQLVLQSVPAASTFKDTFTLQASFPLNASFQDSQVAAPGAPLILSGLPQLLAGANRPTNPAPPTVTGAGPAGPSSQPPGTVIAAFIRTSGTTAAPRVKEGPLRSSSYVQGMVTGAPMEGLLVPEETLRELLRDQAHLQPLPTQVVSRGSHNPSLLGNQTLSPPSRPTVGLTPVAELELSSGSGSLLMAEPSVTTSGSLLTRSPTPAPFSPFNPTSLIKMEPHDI
sequence,measurement,setting,value
CGCGTC,binding signal,[1],"1.2 fold enrichment (6-mer frequency, TF over GST control)"
same,binding signal,[2],"1.06 fold enrichment (6-mer frequency, TF over GST control)"
same,binding signal,[3],"1.02 fold enrichment (6-mer frequency, TF over GST control)"
same,binding signal,[4],"1.39 fold enrichment (6-mer frequency, TF over GST control)"
same,binding signal,[5],"1.19 fold enrichment (6-mer frequency, TF over GST control)"
same,binding signal,[6],"1.48 fold enrichment (6-mer frequency, TF over GST control)"
same,binding signal,[7],"1.35 fold enrichment (6-mer frequency, TF over GST control)"
same,binding signal,[8],"1.44 fold enrichment (6-mer frequency, TF over GST control)"
same,binding signal,[9],"1.22 fold enrichment (6-mer frequency, TF over GST control)"
same,binding signal,[10],"1.37 fold enrichment (6-mer frequency, TF over GST control)"
same,binding signal,[11],"1.26 fold enrichment (6-mer frequency, TF over GST control)"
same,binding signal,[12],"1.24 fold enrichment (6-mer frequency, TF over GST control)"
same,binding signal,[13],"1.31 fold enrichment (6-mer frequency, TF over GST control)"
same,binding signal,[14],"1.25 fold enrichment (6-mer frequency, TF over GST control)"
same,binding signal,[15],"1.34 fold enrichment (6-mer frequency, TF over GST control)"
same,binding signal,[16],"1.23 fold enrichment (6-mer frequency, TF over GST control)"
same,binding signal,[17],"1.29 fold enrichment (6-mer frequency, TF over GST control)"
